HIV Env fusion: blocks HIV Env-driven cell-cell fusion. HeLa-JRFL Env/CEM21 cell fusion, luciferase. inhibition, % at 12.3 µM. actives 1.1% (n = 360,000). AID 651610;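 active = mean replicate inhibition score of at least 50 and every replicate individually at or above 50; inconclusive = only one of the two criteria met; inactive = mean below 50 and not all replicates reaching 50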;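 note: 0% = plate neutral controls and 100% = maraviroc near 300 nM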
Shn3 3UTR inh: reduces Shn3 3'UTR luciferase signal in osteoblasts. Clone20 osteoblast Shn3 3'UTR firefly luciferase, 24 h. inhibition, % at 12.5 µM. actives 0.52% (n = 360,000). AID 588674;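 active = mean inhibition of at least 75% with every replicate also reaching 75%; inconclusive = mean inhibition at least 75% but some replicate below; inactive = mean inhibition below 75%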;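 note: 0% = median of neutral control wells and 100% = pilot-screen positive control compound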
PAX8 reporter: inhibitors of PAX8 transcriptional activity in RMG-I cells; AID 652154; actives 1.2% (n = 360,000); inhibition, % at 12.6 µM; RMG-I TPO-luciferase reporter, SteadyGlo, 24 h;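 active = mean replicate inhibition at least 60% with every replicate also reaching 60%; inconclusive = only one of the two criteria is met; inactive = mean below 60% and not all replicates reaching 60%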;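 note: luciferase light reporting Pax8 driven TPO promoter activity; plate controls were median of neutral control wells for no effect and mitoxantrone controls for full effect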
EBV LMP1 NFkB: Epstein-Barr LMP1 NF-kappaB reporter inhibition; LMP1-induced NF-kappaB luciferase reporter cells, luminescence; AID 504558; actives 0.69% (n = 350,000); inhibition, % at 12.5 µM; in the data active = inhibition above about 41%; inconclusive = no clear call, values can overlap the other calls;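 note: 0% = neutral control wells and 100% = reference inhibitor control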
N-glyco inh: N-linked glycosylation inhibition. reporter increase, % at 12.5 µM. D54 ERlucT glycosylation luciferase reporter, 24 h; percent of 100 nM tunicamycin response. actives 0.23% (n = 360,000);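 active = mean luciferase reporter signal, scaled so untreated is 0 and the glycosylation-blocking control 100, at or above a set limit in every replicate; inconclusive = mean reaches the limit but not every replicate does; inactive = mean below the limit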;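 note: luciferase carries N-glycosylation sites so blocking glycosylation raises the light; 0% = median of neutral control wells and 100% = median of 100 nM tunicamycin wells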
NSD2 HMT inh: blocks human histone methyltransferase NSD2. NSD2 peptide methylation, AlphaScreen, 120 min. inhibition, % at 12.5 µM. actives 0.54% (n = 310,000). AID 743445; in the data active = inhibition above about 50%
Numbers without * were called inactive; i = inactive; ? = inconclusive; / = no result shown; [ ] = remark or other dose. The list is not random: actives were taken first. Their share in the collection is about 2.8%.

SMILES	HIV Env fusion	Shn3 3UTR inh	PAX8 reporter	EBV LMP1 NFkB	N-glyco inh	NSD2 HMT inh
COc1cccc(C(=O)Nc2ccc3c(c2)C(=O)N(C)C[C@@H](OC)[C@H](C)CN(CCc2ccccc2)[C@H](C)CO3)c1	39[16.7 µM]	/	71*	/	/	/
COc1ccc2oc(C)c(C(N)=O)c2c1	-12	10	/	-10	0	1
COc1ccc(NC(=O)c2cc3n(n2)C(C(F)(F)F)CC(c2ccc4c(c2)OCO4)N3)cc1OC (stereo not drawn)	/	10	/	7	-5	/
Cc1[nH]nc2c1-c1nc3ccccc3nc1C(C)(C)C2	-56	89*	/	-32	-5	3
CC(C)CCNC(=S)Nc1ccc2nc3n(c(=O)c2c1)CCCCC3	25	-12	-22	63*	2	-5
N/C(=N\OC(=O)c1ccc2ccccc2c1)c1ccccn1	8	66	75*	56*	-20	/
CCC(=O)N(C)C[C@H]1Oc2cc(-c3ccc(OC)cc3)ccc2S(=O)(=O)N([C@@H](C)CO)C[C@H]1C	8[16.7 µM]	/	15	/	/	/
Cc1ccc(-n2nnnc2Sc2ccc(S(=O)(=O)NCCN(C)C)cc2[N+](=O)[O-])cc1	47	-46	?	47*	-14	21
CO[C@H]1CN(C)C(=O)c2cc(NS(=O)(=O)c3cn(C)cn3)ccc2OC[C@H](C)N(CC2CC2)C[C@@H]1C	0[16.7 µM]	/	/	/	/	/
Cc1cccc(C(=O)OCC(=O)N2CCN(C(=O)c3ccco3)CC2)c1O	-1	-13	10	-1	0	-1
Cc1cc(C(=O)Nc2c(C)nn(Cc3c(Cl)cccc3Cl)c2C)no1	-16	-13	/	7	-11	4
CCN(CC)CCCNc1nc2cc(OC)c(OC)cc2c2nc(-c3cccnc3)nn12	-209	5	-63	-21	11	43
C[C@H]1CN([C@@H](C)CO)S(=O)(=O)c2ccc(C3=CCCCC3)cc2O[C@H]1CN(C)S(=O)(=O)c1ccc(F)cc1	40[16.7 µM]	/	/	/	/	/
COc1cc(NC(=O)c2ccc(-c3c(C)noc3C)c3ccoc23)cc(OC)c1OC	11	-6	-24	/	33*	0
C[C@H]1CCCCO[C@H](CN(C)Cc2ccc(C(F)(F)F)cc2)[C@@H](C)CN([C@@H](C)CO)C(=O)c2cc(NC(=O)Nc3ccc4c(c3)OCO4)ccc2O1	60*[16.7 µM]	/	46	/	/	/
Cc1noc(C)c1NC(=O)Nc1cccc2c1O[C@H](CN(C)Cc1ccc(C(F)(F)F)cc1)[C@@H](C)CN([C@@H](C)CO)C2=O	-21[16.7 µM]	/	9	/	/	/
Cc1cc(C(=O)Nc2ccc3c(c2)C(=O)N(C)[C@H]2CC[C@@H](CC(=O)NCc4ccc(-c5ccccc5)cc4)O[C@@H]2CO3)no1	12[16.7 µM]	/	65*	/	/	/
O=C(/C=C/c1ccc(O)c(O)c1)OCCc1ccccc1	6	95*	-14	-22	1	/
COc1cccc(C(NC(C)=O)c2nc(-c3ccc(F)cc3OC)cs2)c1 (stereo not drawn)	-137	-10	-13	/	50*	0
COc1ccc([Si](C)(C)[C@@H]2[C@@H](CCn3cc([C@H](O)c4ccccc4)nn3)O[C@]3(C(=O)N(c4ccccc4)c4ccccc43)[C@H]2C)cc1	6[16.7 µM]	/	21	/	/	/
CCOC(=O)c1cnc(SCC(=O)Nc2ccc(NC(C)=O)c(OC)c2)nc1N	21	-2	/	3	0	0
C[C@@H]1CN([C@H](C)CO)C(=O)c2ccccc2-c2ccccc2CO[C@@H]1CN(C)Cc1ccccc1C(F)(F)F	/	/	75*	/	/	/
N#C[C@@H]1[C@@H](c2ccc(C#Cc3ccccc3F)cc2)[C@H](CO)N1C(=O)C1CCCCC1	0[16.7 µM]	/	81*	/	/	/
Cc1noc(C)c1NC(=O)N(C)C[C@H]1Oc2ccc(NC(=O)NC3CCCCC3)cc2CC(=O)N([C@@H](C)CO)C[C@H]1C	-3[16.7 µM]	/	/	/	/	/
Cc1ccc(S(=O)(=O)N(CC(=O)NCCC2=CCCCC2)Cc2ccccc2)cc1	104*	18	/	-4	-3	-2
O=C(NCC[C@@H]1CC[C@H](NC(=O)Nc2cc(F)ccc2F)[C@@H](CO)O1)Nc1ccc(F)cc1	5[16.7 µM]	/	/	/	/	/
O=C(C[C@@H]1C=C[C@@H](NC(=O)CC2CC2)[C@H](CO)O1)NCc1ccc(Cl)cc1	55*[16.7 µM]	/	-11	/	/	/
CC(C)c1ccc(S(=O)(=O)N2CCC(C(=O)NCc3ccco3)CC2)cc1	56*	8	/	-7	3	1
Cc1cccc[n+]1CCCCCCCCCC[n+]1ccccc1C	-3	8	8	8	0	-3

Assay outcomes from PubChem BioAssay.
